Drawing on publication PMC7862700, “An all-to-all approach to the identification of sequence-specific readers for epigenetic DNA modifications on cytosine”, this text covers binding signal for one sequence.

What all share (assay): DAPPL (digital affinity profiling via proximity ligation, sequencing); 10 mM Tris-HCl pH 7.5, 50 mM NaCl, 1 mM DTT, 4% glycerol, room temperature, 30 min; GST-TFs on glutathione beads, 16-mer random dsDNA library, 0.1% formaldehyde crosslink after washing; high values mean tight binding
One experiment deals with T1, FEV (Homo sapiens, UniProt Q99581 1-238).
T1 sequence: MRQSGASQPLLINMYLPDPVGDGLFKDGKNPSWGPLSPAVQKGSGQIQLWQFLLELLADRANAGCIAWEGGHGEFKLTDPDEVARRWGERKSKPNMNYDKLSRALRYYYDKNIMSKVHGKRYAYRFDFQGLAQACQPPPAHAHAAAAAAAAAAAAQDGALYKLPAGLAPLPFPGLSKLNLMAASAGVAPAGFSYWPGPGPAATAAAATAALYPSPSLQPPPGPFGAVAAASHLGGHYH
The note with it: protein: recombinant; tags: N-terminal GST; dsDNA, one strand shown. In outline: (§1)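 Pools were built from human transcription factors expressed in yeast as GST fusions, captured on glutathione beads and DNA-barcoded, along with a tag-only sample. Incubation with 200 nmole of a 16-mer random double-stranded DNA library lasted 30 min at room temperature in Tris/NaCl/DTT/glycerol buffer, and was followed by washing, 0.1% formaldehyde crosslinking, proximity ligation, PCR amplification and Illumina NextSeq500 sequencing. Binding signal is the quotient of each hexamer's read frequency for a factor and its frequency for the tag-only sample.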

A further experiment deals with ETV5 (Homo sapiens, UniProt P41161 1-510). The note with it: protein: recombinant; tags: N-terminal GST; dsDNA, one strand shown. In outline:
as §1

In the next experiment the target is HSF1 (Homo sapiens, UniProt Q00613 1-529). The note with it: protein: recombinant; tags: N-terminal GST; chain copies: 3; dsDNA, one strand shown. In outline: as §1
The next experiment has as its target T2, SPIC (Homo sapiens, UniProt Q8N5J4 1-248).
T2 sequence: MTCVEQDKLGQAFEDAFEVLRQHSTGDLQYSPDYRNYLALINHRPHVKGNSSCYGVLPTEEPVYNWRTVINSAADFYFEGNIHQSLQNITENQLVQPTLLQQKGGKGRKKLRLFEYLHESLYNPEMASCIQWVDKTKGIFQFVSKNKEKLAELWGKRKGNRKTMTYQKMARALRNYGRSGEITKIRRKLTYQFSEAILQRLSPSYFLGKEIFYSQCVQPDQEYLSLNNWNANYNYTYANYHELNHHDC
The note with it: protein: recombinant; tags: N-terminal GST; dsDNA, one strand shown. In outline: as §1

In a further experiment the target is ELF4 (Homo sapiens, UniProt Q99607 1-663). The note with it: protein: recombinant; tags: N-terminal GST; dsDNA, one strand shown. In outline: as §1
Another experiment has as its target T3, ELK4 (Homo sapiens, UniProt P28324-2 1-405).
T3 sequence: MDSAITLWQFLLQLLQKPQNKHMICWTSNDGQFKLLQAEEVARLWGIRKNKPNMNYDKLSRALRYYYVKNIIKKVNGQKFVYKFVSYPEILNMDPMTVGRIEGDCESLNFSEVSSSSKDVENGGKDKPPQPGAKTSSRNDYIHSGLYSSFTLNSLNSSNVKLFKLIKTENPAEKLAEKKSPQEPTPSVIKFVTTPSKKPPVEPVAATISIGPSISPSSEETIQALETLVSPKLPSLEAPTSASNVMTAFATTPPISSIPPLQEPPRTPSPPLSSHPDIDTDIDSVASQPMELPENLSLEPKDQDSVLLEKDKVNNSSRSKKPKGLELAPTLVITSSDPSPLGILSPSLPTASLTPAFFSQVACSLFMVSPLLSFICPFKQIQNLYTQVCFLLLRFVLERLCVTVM
The note with it: protein: recombinant; tags: N-terminal GST; dsDNA, one strand shown. In outline:
as §1

The target of a further experiment is T4, ETV2 (Homo sapiens, UniProt O00321 1-342).
T4 sequence: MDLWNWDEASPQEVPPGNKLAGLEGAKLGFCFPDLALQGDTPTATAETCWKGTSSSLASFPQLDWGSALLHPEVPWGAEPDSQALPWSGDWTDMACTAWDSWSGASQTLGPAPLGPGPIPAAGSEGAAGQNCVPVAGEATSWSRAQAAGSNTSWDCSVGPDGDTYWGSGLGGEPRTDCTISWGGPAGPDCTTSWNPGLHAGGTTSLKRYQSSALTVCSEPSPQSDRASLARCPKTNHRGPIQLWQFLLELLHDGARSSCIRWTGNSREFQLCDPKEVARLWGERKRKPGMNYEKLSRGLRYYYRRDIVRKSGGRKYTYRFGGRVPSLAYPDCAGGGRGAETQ
The note with it: protein: recombinant; tags: N-terminal GST; dsDNA, one strand shown. In outline: as §1

The target in a further experiment is T5, ELF3 (Homo sapiens, UniProt P78545 1-371).
T5 sequence: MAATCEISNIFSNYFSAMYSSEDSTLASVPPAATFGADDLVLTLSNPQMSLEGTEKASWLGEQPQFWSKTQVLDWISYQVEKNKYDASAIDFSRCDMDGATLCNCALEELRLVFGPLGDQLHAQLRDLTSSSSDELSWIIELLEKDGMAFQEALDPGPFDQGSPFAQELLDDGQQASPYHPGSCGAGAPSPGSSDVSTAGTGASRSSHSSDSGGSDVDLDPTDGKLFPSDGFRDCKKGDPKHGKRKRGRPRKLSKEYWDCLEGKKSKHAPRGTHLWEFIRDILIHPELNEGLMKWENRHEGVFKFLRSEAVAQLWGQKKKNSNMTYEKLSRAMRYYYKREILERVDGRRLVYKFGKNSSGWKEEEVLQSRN
The note with it: protein: recombinant; tags: N-terminal GST; dsDNA, one strand shown. In outline:
as §1

For a further experiment, the target named is CRX (Homo sapiens, UniProt O43186 1-299). The note with it: protein: recombinant; tags: N-terminal GST; dsDNA, one strand shown. In outline: as §1
Another experiment deals with ETV1 (Homo sapiens, UniProt P50549 1-477). The note with it: protein: recombinant; tags: N-terminal GST; dsDNA, one strand shown. In outline: as §1
For the next experiment, the target named is T6, ERF (Homo sapiens, UniProt P50548 1-548).
T6 sequence: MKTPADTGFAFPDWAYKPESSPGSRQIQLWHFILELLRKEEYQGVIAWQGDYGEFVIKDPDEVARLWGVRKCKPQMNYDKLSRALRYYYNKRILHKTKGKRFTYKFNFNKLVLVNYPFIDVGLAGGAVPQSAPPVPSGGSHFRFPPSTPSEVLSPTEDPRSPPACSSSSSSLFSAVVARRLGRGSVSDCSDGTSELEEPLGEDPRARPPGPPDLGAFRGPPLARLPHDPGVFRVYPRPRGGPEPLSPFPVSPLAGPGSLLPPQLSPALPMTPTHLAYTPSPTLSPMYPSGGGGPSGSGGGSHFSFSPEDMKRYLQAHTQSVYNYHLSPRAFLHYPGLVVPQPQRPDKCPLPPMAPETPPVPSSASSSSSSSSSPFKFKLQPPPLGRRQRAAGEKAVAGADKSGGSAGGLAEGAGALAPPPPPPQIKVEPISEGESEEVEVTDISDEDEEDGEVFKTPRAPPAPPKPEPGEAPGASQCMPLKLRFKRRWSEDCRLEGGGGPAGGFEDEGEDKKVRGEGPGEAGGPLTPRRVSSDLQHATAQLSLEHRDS
The note with it: protein: recombinant; tags: N-terminal GST; dsDNA, one strand shown. In outline: as §1

For another experiment, the target named is T7, ETV3L (Homo sapiens, UniProt Q6ZN32 1-361).
T7 sequence: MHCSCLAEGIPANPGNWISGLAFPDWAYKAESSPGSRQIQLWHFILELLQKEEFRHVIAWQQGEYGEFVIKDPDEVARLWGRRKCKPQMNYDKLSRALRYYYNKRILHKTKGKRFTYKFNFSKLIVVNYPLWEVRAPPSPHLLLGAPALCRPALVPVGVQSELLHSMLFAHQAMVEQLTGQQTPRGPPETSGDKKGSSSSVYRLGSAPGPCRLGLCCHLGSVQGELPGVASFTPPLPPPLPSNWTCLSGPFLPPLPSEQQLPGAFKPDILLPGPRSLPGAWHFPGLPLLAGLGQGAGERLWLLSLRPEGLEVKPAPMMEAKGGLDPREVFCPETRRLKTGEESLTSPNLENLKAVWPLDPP
The note with it: protein: recombinant; tags: N-terminal GST; dsDNA, one strand shown. In outline:
as §1

Another experiment concerns the target T8, ETS2 (Homo sapiens, UniProt P15036 1-469).
T8 sequence: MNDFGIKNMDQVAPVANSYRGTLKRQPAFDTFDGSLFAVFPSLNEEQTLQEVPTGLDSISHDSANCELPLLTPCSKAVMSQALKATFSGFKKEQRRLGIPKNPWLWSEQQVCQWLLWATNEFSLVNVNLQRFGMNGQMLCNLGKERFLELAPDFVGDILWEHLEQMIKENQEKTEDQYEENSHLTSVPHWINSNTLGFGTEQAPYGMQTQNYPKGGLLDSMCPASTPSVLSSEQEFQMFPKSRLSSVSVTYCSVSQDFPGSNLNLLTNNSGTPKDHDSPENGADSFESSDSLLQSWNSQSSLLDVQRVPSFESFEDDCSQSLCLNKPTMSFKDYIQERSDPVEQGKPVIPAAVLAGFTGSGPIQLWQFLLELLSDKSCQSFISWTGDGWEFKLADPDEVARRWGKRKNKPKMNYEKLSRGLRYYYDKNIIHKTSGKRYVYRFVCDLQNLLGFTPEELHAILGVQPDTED
The note with it: protein: recombinant; tags: N-terminal GST; dsDNA, one strand shown. In outline:
as §1

In another experiment the target is T9, SPDEF (Homo sapiens, UniProt O95238 1-335).
T9 sequence: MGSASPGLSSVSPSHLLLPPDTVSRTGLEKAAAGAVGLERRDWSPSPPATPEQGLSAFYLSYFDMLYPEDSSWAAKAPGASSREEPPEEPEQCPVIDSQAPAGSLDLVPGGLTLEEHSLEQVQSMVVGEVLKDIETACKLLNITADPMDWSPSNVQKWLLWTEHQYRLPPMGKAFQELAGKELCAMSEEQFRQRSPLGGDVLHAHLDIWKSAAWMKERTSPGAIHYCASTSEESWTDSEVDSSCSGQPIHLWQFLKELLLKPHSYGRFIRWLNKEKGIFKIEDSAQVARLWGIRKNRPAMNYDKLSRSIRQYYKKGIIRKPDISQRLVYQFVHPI
The note with it: protein: recombinant; tags: N-terminal GST; dsDNA, one strand shown. In outline:
as §1

The target in a further experiment is T10, ETV7 (Homo sapiens, UniProt Q9Y603 1-341).
T10 sequence: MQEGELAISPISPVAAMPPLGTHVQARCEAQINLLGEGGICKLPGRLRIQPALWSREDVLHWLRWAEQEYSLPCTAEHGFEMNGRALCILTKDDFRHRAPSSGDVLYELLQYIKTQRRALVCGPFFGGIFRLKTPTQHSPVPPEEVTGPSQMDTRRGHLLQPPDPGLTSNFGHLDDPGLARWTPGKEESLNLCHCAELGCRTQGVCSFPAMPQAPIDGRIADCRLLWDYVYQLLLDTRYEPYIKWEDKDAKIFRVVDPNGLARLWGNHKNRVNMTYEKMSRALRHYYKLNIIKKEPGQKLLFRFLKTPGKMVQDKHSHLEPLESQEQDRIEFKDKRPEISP
The note with it: protein: recombinant; tags: N-terminal GST; dsDNA, one strand shown. In outline:
as §1

In a further experiment the target is T11, ELF5 (Homo sapiens, UniProt Q9UKW6-2 1-255).
T11 sequence: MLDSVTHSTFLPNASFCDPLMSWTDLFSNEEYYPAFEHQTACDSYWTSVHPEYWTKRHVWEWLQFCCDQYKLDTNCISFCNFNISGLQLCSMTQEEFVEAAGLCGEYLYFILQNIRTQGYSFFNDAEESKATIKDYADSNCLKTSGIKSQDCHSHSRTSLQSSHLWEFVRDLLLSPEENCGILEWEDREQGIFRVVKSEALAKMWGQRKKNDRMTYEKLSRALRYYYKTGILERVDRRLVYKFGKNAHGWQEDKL
The note with it: protein: recombinant; tags: N-terminal GST; dsDNA, one strand shown. In outline: as §1

A further experiment concerns the target T12, ETV3 (Homo sapiens, UniProt P41162-2 1-143).
T12 sequence: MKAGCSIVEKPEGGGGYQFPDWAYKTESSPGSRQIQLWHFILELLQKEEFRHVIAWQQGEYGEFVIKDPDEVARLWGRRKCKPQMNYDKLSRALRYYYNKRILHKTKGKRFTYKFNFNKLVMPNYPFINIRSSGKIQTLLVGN
The note with it: protein: recombinant; tags: N-terminal GST; dsDNA, one strand shown. In outline:
as §1

In another experiment the target is ETV6 (Homo sapiens, UniProt P41212 1-452). The note with it: protein: recombinant; tags: N-terminal GST; dsDNA, one strand shown. In outline: as §1
Chain of ETV6 (P41212 whole entry): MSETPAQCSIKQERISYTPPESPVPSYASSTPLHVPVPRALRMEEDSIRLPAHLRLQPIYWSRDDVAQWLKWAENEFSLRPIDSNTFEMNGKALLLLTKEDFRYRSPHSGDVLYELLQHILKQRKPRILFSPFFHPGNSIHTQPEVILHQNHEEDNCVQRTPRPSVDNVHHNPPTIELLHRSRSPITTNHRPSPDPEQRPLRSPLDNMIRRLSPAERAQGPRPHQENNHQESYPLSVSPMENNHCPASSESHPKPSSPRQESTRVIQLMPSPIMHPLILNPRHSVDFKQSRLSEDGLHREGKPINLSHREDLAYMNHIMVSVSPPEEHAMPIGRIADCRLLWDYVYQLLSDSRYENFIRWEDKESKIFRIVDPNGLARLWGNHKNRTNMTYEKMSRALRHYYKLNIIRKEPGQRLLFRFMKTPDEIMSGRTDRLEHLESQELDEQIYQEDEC

Chain of HSF1 (Q00613 whole entry): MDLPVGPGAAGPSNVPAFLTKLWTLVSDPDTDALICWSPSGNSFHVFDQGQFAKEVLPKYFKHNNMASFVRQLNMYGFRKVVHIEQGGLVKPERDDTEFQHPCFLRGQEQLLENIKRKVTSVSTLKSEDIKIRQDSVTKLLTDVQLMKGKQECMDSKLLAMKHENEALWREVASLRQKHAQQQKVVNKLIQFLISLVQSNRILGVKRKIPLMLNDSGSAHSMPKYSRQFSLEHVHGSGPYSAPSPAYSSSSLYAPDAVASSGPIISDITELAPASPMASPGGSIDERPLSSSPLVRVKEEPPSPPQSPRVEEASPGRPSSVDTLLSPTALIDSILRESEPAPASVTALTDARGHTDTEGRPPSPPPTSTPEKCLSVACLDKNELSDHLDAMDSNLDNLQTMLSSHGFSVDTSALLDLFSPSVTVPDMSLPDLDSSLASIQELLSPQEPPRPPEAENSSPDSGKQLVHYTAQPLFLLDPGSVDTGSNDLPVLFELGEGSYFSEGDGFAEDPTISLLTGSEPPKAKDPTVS
Chain of ELF4 (Q99607 whole entry): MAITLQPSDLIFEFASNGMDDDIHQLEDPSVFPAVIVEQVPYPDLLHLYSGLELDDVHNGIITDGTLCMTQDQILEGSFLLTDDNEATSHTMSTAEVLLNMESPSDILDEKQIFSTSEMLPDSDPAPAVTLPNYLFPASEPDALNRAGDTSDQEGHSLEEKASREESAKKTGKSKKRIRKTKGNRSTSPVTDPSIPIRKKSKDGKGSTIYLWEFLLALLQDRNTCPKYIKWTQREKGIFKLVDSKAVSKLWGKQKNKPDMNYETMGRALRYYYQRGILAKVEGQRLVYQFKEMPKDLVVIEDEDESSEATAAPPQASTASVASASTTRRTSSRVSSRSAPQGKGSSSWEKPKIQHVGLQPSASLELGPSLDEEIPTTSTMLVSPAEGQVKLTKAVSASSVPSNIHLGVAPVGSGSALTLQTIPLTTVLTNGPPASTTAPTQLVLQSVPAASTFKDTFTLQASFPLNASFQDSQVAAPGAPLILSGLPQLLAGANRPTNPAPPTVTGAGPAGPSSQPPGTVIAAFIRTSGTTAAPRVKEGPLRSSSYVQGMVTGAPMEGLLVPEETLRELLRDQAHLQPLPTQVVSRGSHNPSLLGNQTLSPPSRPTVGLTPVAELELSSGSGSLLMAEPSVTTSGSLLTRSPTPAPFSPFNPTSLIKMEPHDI
Chain of ETV1 (P50549 whole entry): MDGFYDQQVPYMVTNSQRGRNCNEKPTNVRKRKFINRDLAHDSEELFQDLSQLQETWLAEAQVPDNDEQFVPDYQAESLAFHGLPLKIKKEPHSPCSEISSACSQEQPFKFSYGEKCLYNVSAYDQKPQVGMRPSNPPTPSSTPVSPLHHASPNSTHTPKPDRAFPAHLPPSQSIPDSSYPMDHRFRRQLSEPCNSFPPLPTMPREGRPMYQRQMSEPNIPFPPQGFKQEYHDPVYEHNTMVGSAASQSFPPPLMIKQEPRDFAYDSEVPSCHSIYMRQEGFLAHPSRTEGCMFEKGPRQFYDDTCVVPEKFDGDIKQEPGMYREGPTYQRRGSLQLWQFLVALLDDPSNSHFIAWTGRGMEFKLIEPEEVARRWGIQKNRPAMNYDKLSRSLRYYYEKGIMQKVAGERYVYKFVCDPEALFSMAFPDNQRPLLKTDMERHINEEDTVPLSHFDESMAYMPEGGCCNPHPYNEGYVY
Chain of CRX (O43186 whole entry): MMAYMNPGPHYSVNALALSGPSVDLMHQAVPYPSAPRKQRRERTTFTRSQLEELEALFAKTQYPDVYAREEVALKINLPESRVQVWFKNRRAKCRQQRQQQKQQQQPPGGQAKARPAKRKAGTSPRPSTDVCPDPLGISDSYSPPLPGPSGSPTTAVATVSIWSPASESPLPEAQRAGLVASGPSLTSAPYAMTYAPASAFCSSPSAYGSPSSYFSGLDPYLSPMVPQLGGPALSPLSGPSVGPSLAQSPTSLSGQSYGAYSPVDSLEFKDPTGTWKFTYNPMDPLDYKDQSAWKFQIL
Chain of ETV5 (P41161 whole entry): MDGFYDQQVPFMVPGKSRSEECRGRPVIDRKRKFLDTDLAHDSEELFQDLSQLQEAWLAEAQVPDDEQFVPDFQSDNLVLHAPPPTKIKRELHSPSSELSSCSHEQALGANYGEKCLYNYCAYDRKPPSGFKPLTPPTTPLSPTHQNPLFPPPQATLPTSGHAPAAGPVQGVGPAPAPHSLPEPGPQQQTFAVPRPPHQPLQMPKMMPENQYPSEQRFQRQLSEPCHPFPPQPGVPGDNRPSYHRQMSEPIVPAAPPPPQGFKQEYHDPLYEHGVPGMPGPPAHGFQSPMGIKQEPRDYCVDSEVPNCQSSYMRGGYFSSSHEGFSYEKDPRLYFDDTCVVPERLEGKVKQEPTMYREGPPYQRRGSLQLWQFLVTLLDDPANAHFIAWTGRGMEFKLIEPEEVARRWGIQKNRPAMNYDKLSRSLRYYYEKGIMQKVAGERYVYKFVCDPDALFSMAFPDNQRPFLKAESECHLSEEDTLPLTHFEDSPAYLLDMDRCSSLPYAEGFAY

Take TGCTAA: the binding signal with FEV was 1.29 fold enrichment (6-mer frequency, TF over GST control); in the experiment with ETV5, 1.29 fold enrichment (6-mer frequency, TF over GST control); with HSF1, 1.32 fold enrichment (6-mer frequency, TF over GST control); with SPIC it was 1.26 fold enrichment (6-mer frequency, TF over GST control); with ELF4 it was 1.28 fold enrichment (6-mer frequency, TF over GST control); with ELK4, 1.42 fold enrichment (6-mer frequency, TF over GST control). Also, the binding signal in the experiment with ETV2 was 1.24 fold enrichment (6-mer frequency, TF over GST control); in the experiment with ELF3 it was 1.15 fold enrichment (6-mer frequency, TF over GST control); with CRX, 1.8 fold enrichment (6-mer frequency, TF over GST control); with ETV1, 1.39 fold enrichment (6-mer frequency, TF over GST control); with ERF, 1.13 fold enrichment (6-mer frequency, TF over GST control); in the experiment with ETV3L it was 1.25 fold enrichment (6-mer frequency, TF over GST control). Further, the binding signal was 1.34 fold enrichment (6-mer frequency, TF over GST control) in the experiment with ETS2; 1.32 fold enrichment (6-mer frequency, TF over GST control) in the experiment with SPDEF; 1.28 fold enrichment (6-mer frequency, TF over GST control) with ETV7; 1.25 fold enrichment (6-mer frequency, TF over GST control) with ELF5; 1.22 fold enrichment (6-mer frequency, TF over GST control) in the experiment with ETV3; 1.29 fold enrichment (6-mer frequency, TF over GST control) with ETV6.
